Test results published in PubChem BioAssay (NCATS).
Inconclusive results are not listed. Active and inactive are the calls of the source. Unless noted, the call rests on the fitted dose curve; in most records, active means well fitted inhibition curve with a large enough effect; inconclusive means small, poorly fitted or top-dose-only effect; inactive means flat fitted curve, though single readings scatter. Peptide text beside a SMILES is read from it.

Columns and labels:
[1] = qHTS drug screen for cell cycle checkpoint inhibitors in PARPi-resistant BRCA-mutant ovarian cancer cell lines. (AID 1963452; calls by dose curve); conditions: PEO1/OlaR viability, CellTiter-Glo luminescence, 96 h; for Z-AUC: stronger effect = lower value
Method in brief: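 PEO1, PEO4 and PEO1/OlaR ovarian cancer cells, 600 per well, exposed 96 h at 37C to a dilution series. Viability read by CellTiter-Glo luminescence, normalized to DMSO and empty wells; activity summarized as Z-AUC.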

[2] = qHTS for identification of novel therapeutic agents for treatment of microphthalmiaassociated transcription factor (MiT) renal cell carcinoma (RCC) (AID 1963991; calls by dose curve;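 on z-score: curves scaled with 100% = DMSO viability and 0% = empty wells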); conditions: CellTiter-Glo, 48 h; for z-score: stronger effect = lower value; for Potency: active = Z-AUC below -0.8 in all three lines
Method in brief: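 UOK109/UOK124/UOK145 (TFE3 fusions, three partners); 500 cells/well; MIPE v4.0, 1912 cpds, 11 conc.; 48 h, 37 C; CellTiter-Glo, 15 min RT; lum. Norm.: DMSO 100%, empty 0%.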

[3] = qHTS profiling for inhibitors of Plasmodium falciparum proliferation (AID 504749); further: nearly all actives have a fitted effect of over 60% in size;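 on activity, negative = inhibition: 0% = DMSO vehicle and full inhibition = artemisinin control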; conditions: P. falciparum in erythrocytes, SYBR Green DNA, 72 h
Method in brief: (§1)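 P. falciparum-infected erythrocytes (0.3% parasitemia, 2.5% hematocrit) incubated with compound 72 h at 37 C, 5% CO2. Parasite DNA detected by SYBR Green after lysis, overnight at room temperature; normalised to 0.29 uM artemisinin and DMSO.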

3D7 = experiment: as above; conditions: P. falciparum in erythrocytes, SYBR Green DNA, 72 h; series mostly up to 28.7 µM
Method in brief: as §1

7G8 = experiment: as above; conditions: P. falciparum in erythrocytes, SYBR Green DNA, 72 h; series mostly up to 28.7 µM
Method in brief: as §1

AA1029 = experiment: as above; conditions: P. falciparum in erythrocytes, SYBR Green DNA, 72 h; series mostly up to 28.7 µM
Method in brief: as §1

AS120 = experiment: as above; conditions: P. falciparum in erythrocytes, SYBR Green DNA, 72 h; series mostly up to 28.7 µM
Method in brief: as §1

ATS189 = experiment: as above; conditions: P. falciparum in erythrocytes, SYBR Green DNA, 72 h; series mostly up to 28.7 µM
Method in brief: as §1

[4] = measured here: PEO1 parental Z-AUC
[5] = TFE3-RCC UOK109 viability, measured here: UOK109 Z-AUC
[6] = TFE3-RCC viability, measured here: UOK124 Z-AUC
[7] = TFE3-RCC viability, measured here: UOK145 Z-AUC
[8] = at 28.7 µM (top of the series), parasite line A
[9] = at 28.7 µM (top of the series), parasite line B
[10] = at 12.8 µM (top of the series), parasite line A
[11] = at 12.8 µM (top of the series), parasite line B
Potency means the concentration at half of the fitted maximal effect.

SMILES	Z-AUC [1]	Z-AUC [1, 4]	Z-AUC ([1]; measured here: PEO4 Z-AUC)	z-score [2, 5]	z-score [2, 6]	z-score [2, 7]	activity, negative = inhibition [3, 8]	activity, negative = inhibition [3, 9]	Potency (3D7)	Potency (7G8)	Potency (AA1029)	Potency (AS120)	Potency (ATS189)	activity, negative = inhibition [3, 10]	activity, negative = inhibition [3, 11]	Potency ([2]; TFE3-RCC UOK109 viability)	Potency ([3]; parasite line A)	Potency ([3]; parasite line B)	Potency [1]
Nc1ccc(S(N)(=O)=O)cc1	0.067 (inactive)	0.495	0.56	1.06	0.709	1.29	13.4% (inactive)	14.6% (inactive)	inactive	inactive	inactive	inactive	inactive	–	–	–	–	–	–
CC1Cc2ccccc2N1NC(=O)c1ccc(Cl)c(S(N)(=O)=O)c1 (stereo not drawn)	-0.461 (inactive)	-0.0256	0.0474	0.928	0.508	0.493	–	–	–	–	–	–	–	–	–	–	–	–	–
CN1C(C(=O)Nc2ccccn2)=C(O)c2sccc2S1(=O)=O	1.5 (inactive)	1.16	1.02	1.14	0.504	0.557	–	–	inactive	inactive	inactive	inactive	inactive	-2.2% (inactive)	-4.64% (inactive)	–	–	–	–
CCCCCCCCCCCCCCCCCCCCCCO	0.761 (inactive)	0.472	0.414	0.385	0.0399	0.476	-0.041% (inactive)	-11.9% (inactive)	inactive	inactive	inactive	inactive	inactive	–	–	–	–	–	–
CC(C)(S)[C@@H](N)C(=O)O	0.193 (inactive)	0.891	1.3	0.813	0.506	1.37	1.57% (inactive)	-13.2% (inactive)	inactive	inactive	inactive	inactive	inactive	–	–	–	–	–	–
C[Se]CCC(N)C(=O)O (stereo not drawn)	0.282 (inactive)	1.03	1.31	1.47	0.35	0.0936	6.19% (inactive)	-13.4% (inactive)	inactive	inactive	inactive	inactive	inactive	–	–	–	–	–	–
CCCOc1ccc2nc(NC(=O)OC)[nH]c2c1	-0.576 (inactive)	-0.504	-0.563	-2.25	-3.82	-2.16	-0.812% (inactive)	13.5% (inactive)	inactive	inactive	inactive	inactive	inactive	–	–	7.43 nM (active)	–	–	–
COC(=O)C1=C(C)NC(C)=C(C(=O)OCCCN2CCC(c3ccccc3)(c3ccccc3)CC2)C1c1cccc([N+](=O)[O-])c1 (stereo not drawn)	0.516 (inactive)	0.68	0.403	1.29	0.568	0.759	–	–	2820 nM (active)	2000 nM (active)	4470 nM (active)	2820 nM (active)	4470 nM (active)	–	–	–	4470 nM (active)	6310 nM (active)	–
C[C@@H](c1ncncc1F)[C@](O)(Cn1cncn1)c1ccc(F)cc1F	-0.415 (inactive)	1.15	0.481	0.104	0.588	0.181	–	–	–	–	–	–	–	–	–	–	–	–	–
CCOC(=O)C(C)Oc1cccc2c(=O)n(CC(=O)Nc3ccc4c(c3)OCCO4)ccc12 (stereo not drawn)	0.881 (inactive)	0.435	0.282	0.811	0.396	0.65	–	–	–	–	–	–	–	–	–	–	–	–	–
CCOC(=O)C1=C(O)C(=O)N(Cc2ccccc2)C1	1.25 (inactive)	1.01	1.38	0.919	0.303	0.693	–	–	–	–	–	–	–	–	–	–	–	–	–
COC(=O)[C@H](Cc1ccccc1)NC(=O)[C@@H](N)CC(=O)O (H-Asp-Phe-OMe)	0.187 (inactive)	0.0667	0.437	0.591	0.672	0.618	5.55% (inactive)	9.71% (inactive)	inactive	inactive	inactive	inactive	inactive	–	–	–	–	–	–
Cc1ncc([N+](=O)[O-])n1CC(C)O (stereo not drawn)	0.202 (inactive)	1.06	0.768	1.59	0.687	1.68	11.8% (inactive)	17% (inactive)	inactive	inactive	inactive	inactive	inactive	–	–	–	–	–	–
CC(C)C[C@H](NC(=O)[C@H](Cc1ccccc1)NC(=O)c1cnccn1)B(O)O	–	-3.19	-2.39	-1.97	-3.15	-4.08	–	–	–	–	–	–	–	–	–	118 nM (active)	–	–	9.8 nM (active)
CCCCc1ccc2nc(NC(=O)OC)[nH]c2c1	–	-1.68	-1.66	-1.8	-3.11	-1.73	–	–	inactive	inactive	inactive	inactive	inactive	2.35% (inactive)	6.2% (inactive)	16.6 nM (active)	–	–	38.9 nM (active)
O=P(O)(O)C(O)(Cn1ccnc1)P(=O)(O)O	1.02 (inactive)	1.58	2.08	0.735	1.17	1.01	8.24% (inactive)	-1.43% (inactive)	inactive	inactive	inactive	inactive	inactive	–	–	–	–	–	–

SMILES	Z-AUC [1]	Z-AUC [1, 4]	Z-AUC ([1]; measured here: PEO4 Z-AUC)	z-score [2, 5]	z-score [2, 6]	z-score [2, 7]	activity, negative = inhibition [3, 8]	activity, negative = inhibition [3, 9]	Potency (3D7)	Potency (7G8)	Potency (AA1029)	Potency (AS120)	Potency (ATS189)	activity, negative = inhibition [3, 10]	activity, negative = inhibition [3, 11]	Potency ([2]; TFE3-RCC UOK109 viability)	Potency ([3]; parasite line A)	Potency ([3]; parasite line B)	Potency [1]
CS(=O)(=O)OCCCCOS(C)(=O)=O	0.989 (inactive)	0.976	1.46	1.01	2.44	1.02	5.89% (inactive)	-1.27% (inactive)	inactive	inactive	inactive	inactive	inactive	–	–	–	–	–	–
CC(=O)O[C@H]1C(=O)[C@@]2(C)C([C@H](OC(=O)c3ccccc3)[C@]3(O)C[C@H](OC(=O)[C@H](O)[C@@H](NC(=O)c4ccccc4)c4ccccc4)C(C)=C1C3(C)C)[C@]1(OC(C)=O)CO[C@@H]1C[C@@H]2O (stereo partly drawn)	–	-2.74	-3.15	-1.4	-1.86	-1.46	–	–	–	–	–	–	–	–	–	41.8 nM (active)	–	–	7.8 nM (active)
COc1c2occc2cc2ccc(=O)oc12	0.446 (inactive)	1.07	1.02	-0.0945	0.483	0.177	–	–	–	–	–	–	–	–	–	–	–	–	–
COc1cc(OC)c(C(=O)CCCN2CCCC2)c(OC)c1	1.29 (inactive)	0.91	0.794	1.14	0.362	-0.41	–	–	inactive	inactive	inactive	inactive	inactive	17.5% (inactive)	11% (inactive)	–	–	–	–
CCCCC(CC)COC(=O)C(C#N)=C(c1ccccc1)c1ccccc1 (stereo not drawn)	0.188 (inactive)	-0.152	0.0622	–	–	–	–	–	–	10000 nM (active)	–	–	–	–	–	–	11200 nM (active)	–	–
O=C(O)c1cn(-c2ccc(F)cc2)c2cc(N3CCNCC3)c(F)cc2c1=O	0.692 (inactive)	0.709	0.947	0.863	0.568	0.628	-18.3% (inactive)	-17.6% (inactive)	inactive	–	–	inactive	inactive	–	–	–	–	–	–
Oc1ccc(OCc2ccccc2)cc1	0.481 (inactive)	0.491	0.0323	1.11	0.685	1.26	–	–	–	inactive	inactive	inactive	inactive	-21.7% (inactive)	-19.8% (inactive)	–	–	–	–
COc1ccc2cc([C@H](C)C(=O)O)ccc2c1	-0.4 (inactive)	-0.248	-0.0585	1.29	0.689	0.68	–	–	–	inactive	inactive	inactive	inactive	6.49% (inactive)	-0.339% (inactive)	–	–	–	–
NNc1nncc2ccccc12	0.571 (inactive)	0.709	0.892	-0.0991	0.525	0.517	–	–	–	891 nM (active)	inactive	–	3550 nM (active)	-1.16% (inactive)	-10.3% (inactive)	–	–	–	–
c1ccc2[nH]c(-c3cscn3)nc2c1	-1.4 (inactive)	-0.204	0.0577	-0.345	0.601	-0.852	–	-25.8% (inactive)	inactive	inactive	inactive	inactive	–	–	–	–	–	–	–
CCN(CCO)CCCC(C)Nc1ccnc2cc(Cl)ccc12 (stereo not drawn)	1.8 (inactive)	1.41	1.84	–	–	–	–	–	562 nM (active)	–	inactive	inactive	inactive	–	–	–	708 nM (active)	1000 nM (active)	–
Cc1cc2cc3c(C)cc(=O)oc3c(C)c2o1	0.166 (inactive)	0.892	0.841	–	–	–	–	–	inactive	inactive	inactive	inactive	inactive	2% (inactive)	12.4% (inactive)	–	–	–	–
CC(S)C(=O)NCC(=O)O (stereo not drawn)	-0.465 (inactive)	0.365	0.0416	–	–	–	5.37% (inactive)	13.7% (inactive)	inactive	–	inactive	inactive	inactive	–	–	–	–	–	–
Cc1ccc(NC(=O)c2ccc(CN3CCN(C)CC3)cc2)cc1Nc1nccc(-c2cccnc2)n1	-0.776 (inactive)	-0.808	-0.886	–	–	–	–	–	–	7940 nM (active)	11200 nM (active)	8910 nM (active)	12600 nM (active)	–	–	–	–	11200 nM (active)	–
CC1=C(C)C(=O)C(C(CCCCCC(=O)O)c2ccccc2)=C(C)C1=O (stereo not drawn)	0.121 (inactive)	0.192	0.237	0.248	0.105	-0.311	-13.8% (inactive)	-26.9% (inactive)	–	inactive	inactive	–	–	–	–	–	–	–	–
